A structure can be active in one record and inactive in another. Activity calls are given as the source filed them. Rule for the calls: active = hit-call score of the fitted dose curve at least 0.9, where 1 is the maximum; inactive = score below 0.9.
These compounds were tested on Macrophage Inflammatory Protein-1 Alpha (MIP1a), CCL3 (gene 6348) (assay: BSK_IMphg_MIP1a: BioMAP Diversity Plus: IMphg Assay for Macrophage Inflammatory Protein-1 Alpha (MIP1a) Biomarker Activity (AID 2284255)). Conditions: primary human endothelial cells with macrophages.
Summary of the method: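 MIP-1a protein levels were quantified by ELISA after 24 h treatment of human endothelial cell–macrophage co-cultures, compared with DMSO. Parallel cultures were fixed with TCA and stained with 0.1% SRB to gauge overt cytotoxicity.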
With O=C(O)C(F)(F)C(F)(F)C(F)(F)C(F)(F)C(F)(F)C(F)(F)C(F)(F)C(F)(F)C(F)(F)C(F)(F)C(F)(F)C(F)(F)F the outcome was “inactive”. In the case of FC1CC(F)(F)C(F)(F)C1(F)F (centres undefined), the outcome was “inactive”. For O=C(O)C(F)(F)C(F)(F)C(F)F, the outcome was “inactive”. For O=C(O)C(F)(F)C(F)(F)OC(F)(F)F, the outcome was “inactive”. For O=C(O)C(F)(F)C(F)(F)C(F)(F)C(F)(F)C(F)(F)C(F)(F)C(F)(F)C(F)(F)C(F)(F)C(F)F, the outcome was “inactive”. In the case of OCCCC(F)(F)C(F)(F)C(F)(F)C(F)(F)C(F)(F)C(F)(F)C(F)(F)F, the AC50 was 37.5 µM (active) and the outcome was “inactive”. For NC(=O)C(F)(F)C(F)(F)C(F)(F)C(F)(F)F, the outcome was “inactive”. Cc1ccc(S(=O)(=O)OCC(F)(F)C(F)(F)C(F)(F)C(F)(F)C(F)(F)C(F)F)cc1 was tested, and the outcome was “inactive”. With FC(F)(F)C(F)(F)C(F)(F)N(C(F)(F)C(F)(F)C(F)(F)F)C(F)(F)C(F)(F)C(F)(F)F the outcome was “inactive”. With FC(F)(F)C(F)(F)C(F)(F)C(F)(F)C(F)(F)C(F)(F)C(F)(F)I the outcome was “inactive”. For O=C(O)C(F)(F)C(F)(F)C(F)(F)C(F)(F)C(F)(F)C(F)(F)C(F)(F)C(F)(F)C(F)(F)C(F)(F)C(F)(F)C(F)(F)C(F)(F)F, the outcome was “inactive”. CCO[Si](CCC(F)(F)C(F)(F)C(F)(F)C(F)(F)C(F)(F)C(F)(F)F)(OCC)OCC was tested, and the outcome was “inactive”. For OCC(F)(F)C(F)(F)C(F)(F)C(F)F, the outcome was “inactive”. In the case of OCCCC(F)(F)C(F)(F)C(F)(F)F, the outcome was “inactive”. In the case of FC(F)(Br)C(F)(F)C(F)(F)C(F)(F)C(F)(F)C(F)(F)Br, the outcome was “inactive”. COC(=O)CCC(F)(F)C(F)(F)C(F)(F)C(F)(F)F was tested, and the outcome was “inactive”. For FC(F)(I)C(F)(F)C(F)(F)C(F)(F)I, the outcome was “inactive”. With C=C(C)C(=O)OCC(F)(F)C(F)(F)C(F)(F)F the outcome was “inactive”. In the case of O=C(O)C(F)(F)C(F)(F)F, the outcome was “inactive”. With N=C(N)C(F)(F)C(F)(F)C(F)(F)C(F)(F)C(F)(F)C(F)(F)C(F)(F)F the outcome was “inactive”. FC(F)(F)C(F)(F)C(F)(F)C(F)(F)C(F)(F)C(F)(F)C(F)(F)C(F)(F)CCS was tested, and the outcome was “inactive”. With O=C(O)C=C(C(F)(F)F)C(F)(F)F the outcome was “inactive”. For FC(F)(F)C(F)(F)C(F)(F)CI, the outcome was “inactive”. For CC(C)(C)C(=O)CC(=O)C(F)(F)C(F)(F)C(F)(F)F, the AC50 was 44.2 µM (active) and the outcome was “inactive”. In the case of FC(F)(F)C(F)(F)C(F)(F)C(F)(F)C(F)(F)C(F)(F)C(F)(F)Br, the outcome was “inactive”. FC(F)(F)C(F)(F)C(F)(F)C(F)(F)C(F)(F)CCI was tested, and the outcome was “inactive”. For O=C(O)C(F)(F)C(F)(F)C(F)(F)C(F)(F)C(F)(F)C(F)(F)C(F)(F)C(F)(F)Cl, the AC50 was 37.3 µM (active) and the outcome was “inactive”. With O=P(O)(O)OCCC(F)(F)C(F)(F)C(F)(F)C(F)(F)C(F)(F)C(F)(F)F the outcome was “inactive”. In the case of FC(F)(F)C(F)(F)C(F)(F)C(F)(F)C(F)(F)C(F)(F)CCS, the outcome was “inactive”. For FC(F)(F)C(F)(F)C(F)(F)C(F)(F)CCI, the outcome was “inactive”. C=CC(F)(F)C(F)(F)C(F)(F)C(F)(F)C(F)(F)C(F)(F)C(F)(F)C(F)(F)C=C was tested, and the outcome was “inactive”. With CCCCCCCCC(F)(F)C(F)(F)C(F)(F)C(F)(F)C(F)(F)C(F)(F)F the outcome was “inactive”. For C=C(C)C(=O)OCC(F)(F)C(F)(F)C(F)(F)C(F)(F)C(F)(F)C(F)(F)C(F)(F)F, the outcome was “inactive”. With O=C(Cl)C(F)(F)C(F)(F)C(F)(F)C(F)(F)C(F)(F)C(F)(F)C(F)(F)C(F)(F)F the AC50 was 23 µM (active) and the outcome was “inactive”. For OCC(F)(F)C(F)(F)C(F)(F)F, the outcome was “inactive”.

Reference: PubChem BioAssay (EPA / NIEHS)
